Results taken from PubChem BioAssay (NCI).
“And” between values parts separate entries of the source, which are not always exact repeats. Equal values may be shown once. About 83,000 compounds went through this panel and 20% of them were active in at least one assay; those are over-represented in the sample as a whole.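 Each cell line was grown in a 96-well plate and treated with one concentration of compound for 48 hours. Values below 10 were considered active.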 The source made the active and inactive calls.

What was measured:
Test in all cases: NCI-60 one-dose screen, 48 h (100 = growth as untreated, 0 = no growth, -100 = all killed)
Conditions in all cases: 10 µM unless noted
[1] = tested on: T-47D breast
[2] = tested on: BT-549 breast
[3] = tested on: MDA-MB-435 melanoma
[4] = tested on: SW-620 colon
[5] = tested on: MCF7 breast
[6] = tested on: HCT-116 colon
[7] = tested on: HCC-2998 colon
[8] = tested on: KM12 colon

SMILES	growth [1]	growth [2]	growth [3]	growth [4]	growth [5]	growth [6]	growth [7]	growth [8]
N/C(=N\N=C\c1ccc2c(c1)OCO2)N/N=C\c1ccc2c(c1)OCO2	112% (inactive) and 107% (inactive)	95.6% (inactive) and 67.7% (inactive)	81.2% (inactive) and 65.5% (inactive)	101% (inactive) and 75.2% (inactive)	94% (inactive) and 56% (inactive)	97.6% (inactive) and 48.8% (inactive)	103% (inactive) and 86.1% (inactive)	93.5% (inactive) and 70.3% (inactive)
CCCCOc1cc(C(=O)NCCN(CC)CC)c2ccccc2n1	82.9% (inactive) and 92.4% (inactive)	93.4% (inactive) and 98.5% (inactive)	88.9% (inactive) and 98.1% (inactive)	105% (inactive) and 97.7% (inactive)	93.3% (inactive) and 95% (inactive)	91% (inactive) and 105% (inactive)	96% (inactive) and 92.2% (inactive)	101% (inactive) and 110% (inactive)
Cn1cc(-c2cc3c(Nc4ccc(CC(=O)Nc5cc(C(C)(C)C)on5)cc4)ncnc3[nH]2)cn1	-1.6% (active) and -13.9% (active)	-15% (active) and -15.8% (active)	-42.3% (active) and -0.328% (active)	-7.24% (active) and 1.5% (active)	4.99% (active) and 7.91% (active)	0.379% (active) and 1.42% (active)	-10.8% (active) and -2.61% (active)	-20.7% (active) and 3.37% (active)
CC(C)CNC(=O)c1ccccc1C(=O)NC1(C(=O)NCC(C)C)CCCC1	106% (inactive) and 95.5% (inactive)	122% (inactive) and 115% (inactive)	101% (inactive) and 105% (inactive)	102% (inactive) and 106% (inactive)	103% (inactive) and 106% (inactive)	106% (inactive) and 104% (inactive)	101% (inactive) and 103% (inactive)	112% (inactive) and 104% (inactive)
Nc1ccn(C2OC(CO)C(O)C2O)c(=O)n1 (configuration not stated)	55.5% (inactive) and 58.3% (inactive) and 101% (inactive)	–	–	–	–	–	–	–
O=Nc1ccc(O)cc1	87.5% (inactive) and 85.2% (inactive)	83% (inactive)	104% (inactive) and 108% (inactive)	86.1% (inactive) and 94.1% (inactive)	84.6% (inactive) and 93.4% (inactive)	103% (inactive) and 78.3% (inactive)	101% (inactive) and 104% (inactive)	101% (inactive) and 94.7% (inactive)
O=C1c2ccccc2C(=O)N1/N=C/c1ccc2c(c1)OCO2	99.9% (inactive)	97.2% (inactive)	114% (inactive)	107% (inactive)	91.3% (inactive)	95% (inactive)	116% (inactive)	113% (inactive)
CCOC(=O)Nc1ccc2c(c1)/C(=N\NC(N)=S)c1ccccc1-2	26.4% (inactive) and 31.3% (inactive)	41.6% (inactive) and 82.6% (inactive)	57.3% (inactive) and 59.9% (inactive)	80.7% (inactive) and 81.2% (inactive)	63% (inactive) and 70.6% (inactive)	53.5% (inactive) and 71.4% (inactive)	60.9% (inactive) and 68.9% (inactive)	40.4% (inactive) and 54.2% (inactive)
CO/N=C/C=C\C(=O)N/C=C/C[C@H]1/C=C/[C@H](O)/C=C\C=C\c2cccc(O)c2C(=O)O1	16.4% (inactive) and 17.4% (inactive)	31.6% (inactive) and 46.9% (inactive)	6.42% (active) and -15.8% (active)	17.5% (inactive) and 8.83% (active)	35.6% (inactive) and 26.1% (inactive)	21.3% (inactive) and 14.9% (inactive)	59.3% (inactive) and 29.1% (inactive)	34.3% (inactive) and 20.8% (inactive)
CCN1CCN(CCNc2nccc(-c3c(-c4cccc(O)c4)nc4sccn34)n2)S1(=O)=O	76.7% (inactive) and 72.5% (inactive)	72% (inactive) and 83.8% (inactive)	20% (inactive) and 11% (inactive)	107% (inactive) and 101% (inactive)	86.8% (inactive) and 83.6% (inactive)	53.5% (inactive) and 47.7% (inactive)	111% (inactive) and 97.1% (inactive)	52.4% (inactive) and 68.9% (inactive)
COc1c(/C(C)=N/N=c2sc(C(C)=O)nn2-c2ccc(Cl)cc2)c(Oc2ccccc2)c(OC)c2occc12	98.7% (inactive) and 76.5% (inactive)	115% (inactive) and 103% (inactive)	103% (inactive) and 104% (inactive)	102% (inactive) and 92.8% (inactive)	99.9% (inactive) and 88.3% (inactive)	96.4% (inactive) and 77.8% (inactive)	107% (inactive) and 110% (inactive)	93.7% (inactive) and 96.5% (inactive)
CCN(CC)CCNc1cc(-c2cccc(OC(F)(F)F)c2)nc2ccc(N3CCCC3)cc12	64.4% (inactive) and -11.2% (active) and 20.9% (inactive)	-70.7% (active) and 34.3% (inactive) and 62.7% (inactive)	-4.48% (active) and -55% (active) and -33.6% (active)	31% (inactive) and 0.803% (active) and 8.35% (active)	6.94% (active) and -27.3% (active) and -21.5% (active)	-88% (active) and -45.7% (active) and 4.4% (active)	23.8% (inactive) and -45.2% (active) and -4.48% (active)	32.3% (inactive) and -1.83% (active) and 9.39% (active)
CCC(C)C1(C2CCCC2)NC(=O)NC1=O (configuration not stated)	97.1% (inactive) and 98.3% (inactive)	107% (inactive)	121% (inactive) and 102% (inactive)	112% (inactive) and 98.9% (inactive)	99.3% (inactive) and 97.3% (inactive)	100% (inactive) and 112% (inactive)	103% (inactive) and 102% (inactive)	106% (inactive) and 111% (inactive)
Cn1c(SSc2ccc(-c3cccnc3)n2C)ccc1-c1cccnc1	83.3% (inactive) and 121% (inactive)	107% (inactive) and 105% (inactive)	92.8% (inactive) and 82% (inactive)	62.8% (inactive) and 11.1% (inactive)	76.4% (inactive) and 117% (inactive)	82.3% (inactive) and 99.2% (inactive)	112% (inactive) and 102% (inactive)	98.5% (inactive) and 95.5% (inactive)
COc1cc(/C=N/Nc2nc3c([nH]2)c(=O)n(C)c(=O)n3C)ccc1O	93% (inactive) and 102% (inactive)	103% (inactive) and 112% (inactive)	104% (inactive) and 116% (inactive)	105% (inactive) and 110% (inactive)	97% (inactive) and 95.2% (inactive)	100% (inactive) and 108% (inactive)	102% (inactive) and 124% (inactive)	67.6% (inactive) and 79.4% (inactive)
Cc1cc(C)c(N)c(Br)c1	98.1% (inactive) and 87.3% (inactive)	108% (inactive) and 88.8% (inactive)	114% (inactive) and 104% (inactive)	111% (inactive) and 104% (inactive)	103% (inactive)	110% (inactive) and 95.8% (inactive)	112% (inactive)	106% (inactive) and 102% (inactive)
c1ccc2cc(C[n+]3ccn(Cc4ccc5ccccc5n4)c3)ccc2c1	-5.71% (active) and 13.1% (inactive)	-15.9% (active) and 12.2% (inactive)	4.58% (active) and 19.6% (inactive)	18.9% (inactive) and 56.4% (inactive)	9.04% (active)	2.66% (active)	11.1% (inactive) and 30.9% (inactive)	-7.63% (active) and 12.6% (inactive)
Nc1cc(-c2cccc(OC(F)(F)F)c2)nc2ccc(N3CCCC3)cc12	99.2% (inactive) and 100% (inactive) and 87.9% (inactive)	16.2% (inactive) and 26.9% (inactive) and 3.22% (active)	-9.34% (active) and -21.4% (active) and -35.8% (active)	26.8% (inactive) and 32% (inactive) and 21.7% (inactive)	15.4% (inactive) and 14.9% (inactive) and 15.8% (inactive)	2.86% (active) and 5.92% (active) and 2.47% (active)	-31.7% (active) and 2.5% (active) and -33.8% (active)	10.1% (inactive) and 14.3% (inactive) and 3.24% (active)
